Assay [1] is described as follows: sensitizers of A549 cells to miR-34 induction, primary screen, imaging, A549 dox-inducible miR-34, nuclei and caspase counts (AID 1347080). Also: test concentration not given here. The conditions noted are these: A549 miR-34 inducible, Hoechst nuclei count, 48 h.
Assay [2] can be described thus: survival rescue of mitochondrial mutant cells in low glucose, primary screen, MELAS cybrids, Rieske KO mouse fibroblasts, CellTiter-Glo (AID 1508586;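 active = mean z-score across replicates of 1.96 or higher in either the MELAS or the Rieske mutant cell line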;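 also: test concentration not given here; z relative to plate mean and SD of compound and empty wells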).
The nature of assay [3]: viability rescue of complex I mutant cybrids, primary screen, cell-based, galactose medium, ATP luminescence (AID 1645843;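 active = z-score of at least 1.8 in each of two replicates, scored against plate mean and spread of sample wells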;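 also: positive z means more ATP and so rescue of galactose-driven cybrid death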). The conditions noted are these: complex I mutant cybrid cells, 72 h, stronger effect = higher value.
Setting [4] is: stronger effect = lower value, cell number ratio, induced over uninduced.
Where [5] appears, read: measured here: relative caspase fold change +Dox/-Dox.
Where [6] appears, read: measured here: total cells with miR-34 induction, stronger effect = lower value.
[7] abbreviates: measured here: total cells without miR-34 induction.
The mark [8] stands for this setting: MELAS cybrid survival, CellTiter-Glo 48 h, stronger effect = higher value.
[9] abbreviates: Rieske KO mouse fibroblast survival, CellTiter-Glo 72 h.

“And” between values parts separate entries of the source, which are not always exact repeats. Equal entries are not always repeated. The source made the active and inactive calls.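 The calls were made as follows, unless noted: active = compounds whose cell count with miR-34 switched on is under 0.7 times the count with it off; inactive = the rest.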

For the compound `NS(=O)(=O)c1ccc(C(=O)NCCn2cccn2)cc1`, the fold change in assay [1] (setting [4]) was 0.945 (inactive); in assay [1] (setting [5]), 1.97. The cell count amounted to 9500 in assay [1] (setting [6]) and 10100 in assay [1] (setting [7]). Besides, the z-score in assay [2] (setting [8]) was -0.281 (inactive); in assay [2] (setting [9]) it was -0.563; in assay [3], -0.555 (inactive).

In the case of `COc1ccccc1-c1cnn(CC(=O)Nc2cc(C)nn2C)c1`, the figures for the fold change in assay [1] (setting [4]) and in assay [1] (setting [5]) were 0.86 (inactive) and 2.23, respectively. In addition, the cell count in assay [1] (setting [6]) stood at 7820; in assay [1] (setting [7]), 9090. Moreover, the z-score in assay [2] (setting [8]) was 0.116 (inactive); in assay [2] (setting [9]), -1.22; in assay [3], -0.56 (inactive).

On to `O=C(O)CNC(=O)c1cccc(O)c1`, for which the figures for the fold change in assay [1] (setting [4]) and in assay [1] (setting [5]) were 0.865 (inactive) and 0.603, respectively. In addition, the cell count in assay [1] (setting [6]) came out at 8440; in assay [1] (setting [7]), 9760. For the same compound, the values for the z-score in assay [2] (setting [8]), in assay [2] (setting [9]) and in assay [3] were 0.669 (inactive), 0.0478 and 0.945 (inactive), respectively.

In the case of `O=C(OC1Cc2c(O)cc(O)cc2OC1c1cc(O)c(O)c(O)c1)c1cc(O)c(O)c(O)c1` (stereo not given), the fold change in assay [1] (setting [4]) is 0.855 (inactive) and 0.924 (inactive); in assay [1] (setting [5]) it was 1.5 and 0.635. In addition, the cell count is 9030 and 8300 in assay [1] (setting [6]); 10600 and 8990 in assay [1] (setting [7]). In addition, the z-score in assay [2] (setting [8]) is -0.179 (inactive); in assay [2] (setting [9]), -0.151; in assay [3], -1.44 (inactive).

For `COc1cc(N(C)CC2COc3ccccc3O2)nc(N)n1` (stereo not given), the fold change was 0.844 (inactive) in assay [1] (setting [4]) and 2.02 in assay [1] (setting [5]). For the same compound, the cell count came to 3500 in assay [1] (setting [6]) and 4140 in assay [1] (setting [7]). In addition, the z-score is 0.477 (inactive) in assay [2] (setting [8]), -0.0472 in assay [2] (setting [9]) and -0.58 (inactive) in assay [3].

`O=C(O)CCCCc1ccccc1`: the fold change in assay [1] (setting [4]) was 0.916 (inactive); in assay [1] (setting [5]), 0.396. The cell count in assay [1] (setting [6]) amounted to 9010; in assay [1] (setting [7]) it was 9830. Also, the values for the z-score in assay [2] (setting [8]), in assay [2] (setting [9]) and in assay [3] were 0.335 (inactive), -0.289 and 0.82 (inactive), respectively.

For `OC(CNCC(O)C1CCc2cc(F)ccc2O1)C1CCc2cc(F)ccc2O1` (stereo not given), the fold change in assay [1] (setting [4]) was 1.62 (inactive); in assay [1] (setting [5]), 0.335. The cell count in assay [1] (setting [6]) was 2500; in assay [1] (setting [7]) it was 1540. Moreover, the values for the z-score in assay [2] (setting [8]), in assay [2] (setting [9]) and in assay [3] were 0.602, 2.88 and -2.66 (inactive), respectively.

Turning to `COc1ccc(CN2CCN(c3ncnc4sccc34)CC2=O)cc1`, the fold change in assay [1] (setting [4]) was 0.842 (inactive); in assay [1] (setting [5]) it was 1.22. Also, the cell count was determined as 5020 in assay [1] (setting [6]) and 5960 in assay [1] (setting [7]). Also, the z-score is -0.496 (inactive) in assay [2] (setting [8]), -0.343 in assay [2] (setting [9]) and 0.64 (inactive) in assay [3].

As to `O=S(=O)(O)CCNC1CCCCC1`, the fold change in assay [1] (setting [4]) was 0.931 (inactive); in assay [1] (setting [5]) it was 0.147. Also, the cell count in assay [1] (setting [6]) was 9490; in assay [1] (setting [7]) it was 10200. Moreover, the z-score in assay [2] (setting [8]) is 0.282 (inactive); in assay [2] (setting [9]), -0.218; in assay [3], 0.78 (inactive).

As for `Cc1nn(C)cc1-c1ccnc(NCc2nc(-c3ccccc3)no2)n1`, the figures for the fold change in assay [1] (setting [4]) and in assay [1] (setting [5]) were 0.84 (inactive) and 1.25, respectively. Besides, the values for the cell count in assay [1] (setting [6]) and in assay [1] (setting [7]) were 7970 and 9490, respectively. In addition, the z-score in assay [2] (setting [8]) was -0.588 (inactive); in assay [2] (setting [9]), 1.31; in assay [3], 0.09 (inactive).

Turning to `CN(C)C(=O)c1cc(-c2cnc(-c3ccccn3)nc2)nc2cc(F)ccc12`, the fold change was 0.875 (inactive) in assay [1] (setting [4]) and 1.98 in assay [1] (setting [5]). The cell count was 8570 in assay [1] (setting [6]) and 9790 in assay [1] (setting [7]). Moreover, the values for the z-score in assay [2] (setting [8]), in assay [2] (setting [9]) and in assay [3] were -0.444 (inactive), -0.334 and -0.41 (inactive), respectively.

Turning to `CN(C)CCC=C1c2ccccc2COc2ccc(CC(=O)O)cc21`, the fold change in assay [1] (setting [4]) is 0.912 (inactive) and 0.919 (inactive); in assay [1] (setting [5]) it was 1.41 and 0.942. In addition, the cell count in assay [1] (setting [6]) was 9480 and 9680; in assay [1] (setting [7]), 10400 and 10500. The results for the z-score in assay [2] (setting [8]), in assay [2] (setting [9]) and in assay [3] were -0.314 (inactive), 0.569 and 1.25 (inactive), respectively.

For `CC(=O)c1sc(Nc2ccccc2)nc1C`, the fold change in assay [1] (setting [4]) is 0.911 (inactive); in assay [1] (setting [5]), 0.648. The cell count in assay [1] (setting [6]) turned out to be 8310; in assay [1] (setting [7]) it was 9120. The values for the z-score in assay [2] (setting [8]), in assay [2] (setting [9]) and in assay [3] were 3.09 (active), -0.213 and 0.63 (inactive), respectively.

In the case of `O=C(NCCCc1ccccc1)NC1CCCCC1`, the fold change in assay [1] (setting [4]) is 0.869 (inactive); in assay [1] (setting [5]) it was 0.557. The results for the cell count in assay [1] (setting [6]) and in assay [1] (setting [7]) were 8240 and 9480, respectively. Further, the figures for the z-score in assay [2] (setting [8]), in assay [2] (setting [9]) and in assay [3] were -0.491 (inactive), -0.675 and 0.35 (inactive), respectively.

`CCc1nc(NC(=O)N(C)Cc2cccc(-n3cccn3)c2)nn1C`: the fold change was 0.843 (inactive) in assay [1] (setting [4]) and 1.39 in assay [1] (setting [5]). Also, the cell count in assay [1] (setting [6]) is 7990; in assay [1] (setting [7]) it was 9480. For the same compound, the z-score in assay [2] (setting [8]) was 0.262 (inactive); in assay [2] (setting [9]) it was -0.471; in assay [3], -0.535 (inactive).

In the case of `COc1ccc(-c2oc3ncnc(NCCO)c3c2-c2ccc(OC)cc2)cc1`, the fold change is 0.89 (inactive) in assay [1] (setting [4]) and 0.844 in assay [1] (setting [5]). Also, the cell count amounted to 5740 in assay [1] (setting [6]) and 6450 in assay [1] (setting [7]). Also, the results for the z-score in assay [2] (setting [8]), in assay [2] (setting [9]) and in assay [3] were 1.03, 11.9 and -1.77 (inactive), respectively.

`CCn1nccc1NC(=O)Cn1cc(-c2ccc(C(=O)N3CCCC3)cn2)cn1`: the values for the fold change in assay [1] (setting [4]) and in assay [1] (setting [5]) were 0.832 (inactive) and 1.64, respectively. Besides, the cell count in assay [1] (setting [6]) was determined as 7850; in assay [1] (setting [7]), 9430. The z-score was 0.812 (inactive) in assay [2] (setting [8]), -0.539 in assay [2] (setting [9]) and -0.57 (inactive) in assay [3].

With `CC(=O)NC(CCCN=C(N)N)C(=O)O` (stereo not given), the fold change in assay [1] (setting [4]) was 0.897 (inactive); in assay [1] (setting [5]) it was 0.717. The cell count was 8640 in assay [1] (setting [6]) and 9630 in assay [1] (setting [7]). For the same compound, the z-score in assay [2] (setting [8]) is -1.33 (inactive); in assay [2] (setting [9]), -0.192; in assay [3], 0.785 (inactive).

Regarding `Cc1nn(C)c(C)c1-c1ccnc(NCCOCCO)n1`, the fold change in assay [1] (setting [4]) is 0.905 (inactive); in assay [1] (setting [5]) it was 1.28. Further, the cell count in assay [1] (setting [6]) amounted to 8320; in assay [1] (setting [7]), 9200. Moreover, the values for the z-score in assay [2] (setting [8]), in assay [2] (setting [9]) and in assay [3] were 0.0151 (inactive), -0.129 and -0.555 (inactive), respectively.

For `COc1cc(OC)c(-c2nnc3ccccn23)cc1OC`, the fold change in assay [1] (setting [4]) was 0.917 (inactive); in assay [1] (setting [5]), 1.49. The cell count was determined as 9720 in assay [1] (setting [6]) and 10600 in assay [1] (setting [7]). Also, the z-score in assay [2] (setting [8]) is -0.104 (inactive); in assay [2] (setting [9]), 0.208; in assay [3], -0.52 (inactive).
